Reference: PubChem BioAssay AID1159580 (chemical genetic matrix, 2015)
The whole screen tested about 5,500 compounds, of which about 2,000 (36%) were called active. Another 18% or so got no clear call; they are omitted. No stated cut-off is given here; in the data, active means normalized growth mostly below about 0.91 (no sharp cut-off); inconclusive means no clear call, values can overlap the other calls; inactive means mostly above about 0.92. Some of the results follow.

Assay: chemical genetic growth profiling, strain panel (AID 1159580);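 further: tested at 20 µM; growth read once vehicle control cultures reached saturation at 30 °C; 1 = growth at the plate median or of vehicle wells; lower values mean less growth of the strain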
Conditions: S. cerevisiae deletion strains, growth OD
[1] = locus YAR019C, strain CDC15, active compounds read low
[2] = locus YBL105C, strain PKC1, active compounds read low
[3] = locus YBR135W, strain CKS1, active compounds read low
[4] = locus YBR136W, strain MEC1, active compounds read low
[5] = locus YBR160W, strain CDC28, active compounds read low
[6] = locus YDL017W, strain CDC7, active compounds read low
[7] = locus YDL028C, strain MPS1, active compounds read low
[8] = locus YDL101C, strain DUN1, active compounds read low
[9] = locus YDL108W, strain KIN28, active compounds read low
[10] = locus YDL132W, strain cdc53, active compounds read low
[11] = locus YDL214C, strain PRR2, active compounds read low
[12] = locus YDR052C, strain DBF4, active compounds read low
[13] = locus YDR054C, strain cdc34, active compounds read low
[14] = locus YDR226W, strain ADK1, active compounds read low
[15] = locus YDR477W, strain SNF1, active compounds read low
[16] = locus YER123W, strain YCK3, active compounds read low
[17] = locus YER133W, strain GLC7, active compounds read low
[18] = locus YFL009W, strain cdc4, active compounds read low
[19] = locus YFL029C, strain CAK1, active compounds read low
[20] = locus YFR003C, strain YPI1, active compounds read low
[21] = locus YFR019W, strain FAB1, active compounds read low
[22] = locus YFR028C, strain CDC14, active compounds read low
[23] = locus YGR040W, strain KSS1, active compounds read low
[24] = locus YGR052W, strain FMP48, active compounds read low
[25] = locus YGR092W, strain DBF2, active compounds read low
[26] = locus YHR030C, strain SLT2, active compounds read low
[27] = locus YHR079C, strain IRE1, active compounds read low
[28] = locus YHR082C, strain KSP1, active compounds read low
[29] = locus YHR205W, strain SCH9, active compounds read low
[30] = locus YIL147C, strain SLN1, active compounds read low
[31] = locus YJL095W, strain BCK1, active compounds read low
[32] = locus YJL128C, strain PBS2, active compounds read low
[33] = locus YJL157C, strain FAR1, active compounds read low
[34] = locus YJR016C, strain ILV3, active compounds read low
[35] = locus YJR066W, strain TOR1 (second series), active compounds read low
[36] = locus YJR066W, strain TOR1, active compounds read low
[37] = locus YKL048C, strain ELM1, active compounds read low
[38] = locus YKL067W, strain YNK1, active compounds read low
[39] = locus YKL101W, strain HSL1, active compounds read low
[40] = locus YKL193C, strain SDS22, active compounds read low
[41] = locus YKL203C, strain TOR2, active compounds read low
[42] = locus YLR113W, strain HOG1, active compounds read low
[43] = locus YLR133W, strain CKI1, active compounds read low
[44] = locus YLR403W, strain SFP1, active compounds read low
[45] = locus YML070W, strain DAK1, active compounds read low
[46] = locus YMR001C, strain CDC5, active compounds read low
[47] = locus YMR205C, strain PFK2 (second series), active compounds read low
[48] = locus YMR277W, strain FCP1, active compounds read low
[49] = locus YNL006W, strain LST8, active compounds read low
[50] = locus YNL020C, strain ARK1, active compounds read low
[51] = locus YNL161W, strain CBK1, active compounds read low
[52] = locus YNL183C, strain NPR1, active compounds read low
[53] = locus YNL207W, strain RIO2, active compounds read low
[54] = locus YNL222W, strain SSU72, active compounds read low
[55] = locus YNL307C, strain MCK1 (second series), active compounds read low
[56] = locus YOL078W, strain AVO1, active compounds read low
[57] = locus YOL136C, strain PFK27, active compounds read low
[58] = locus YOR061W, strain CKA2, active compounds read low
[59] = locus YOR119C, strain RIO1, active compounds read low
[60] = locus YOR231W, strain MKK1, active compounds read low
[61] = locus YOR329C, strain SCD5, active compounds read low
[62] = locus YPL031C, strain PHO85, active compounds read low
[63] = locus YPL153C, strain RAD53, active compounds read low
[64] = locus YPL204W, strain HRR25, active compounds read low
[65] = locus YPL209C, strain IPL1, active compounds read low
[66] = locus YPL256C, strain CLN2, active compounds read low
[67] = locus YPR025C, strain CCL1, active compounds read low
[68] = locus YPR106W, strain ISR1, active compounds read low
[69] = locus YPR111W, strain DBF20, active compounds read low
[70] = strain NNK1, active compounds read low
[71] = strain TSCII, active compounds read low

Measured: normalized growth

Cc1c(Cl)cccc1NC(=S)N1CCCN(c2ccc(C(F)(F)F)cc2[N+](=O)[O-])CC1
inactive: [1] 0.991 | [2] 0.979 | [3] 0.992 | [4] 0.971 | [5] 0.994 | [6] 0.993 | [7] 0.995 | [8] 0.977 | [9] 0.978 | [10] 0.986 | [11] 0.971 | [12] 0.991 | [13] 0.976 | [14] 0.987 | [15] 0.983 | [16] 0.988 | [17] 0.969 | [18] 0.98 | [19] 0.994 | [20] 0.987 | [21] 0.957 | [22] 0.995 | [23] 0.98 | [24] 1.04 | [25] 0.964 | [27] 0.89 | [28] 1.06 | [29] 1 | [30] 0.989 | [31] 1.01 | [32] 0.942 | [33] 0.951 | [34] 0.982 | [35] 0.974 | [36] 1.02 | [37] 0.984 | [38] 0.974 | [39] 0.988 | [40] 0.995 | [41] 1.01 | [43] 0.955 | [44] 0.952 | [45] 0.992 | [46] 0.961 | [47] 0.979 | [48] 0.997 | [49] 0.982 | [50] 0.972 | [51] 0.979 | [52] 1.05 | [53] 0.982 | [54] 0.984 | [55] 0.964 | [56] 0.989 | [57] 0.965 | [58] 0.963 | [59] 1.05 | [60] 0.993 | [61] 0.981 | [62] 0.979 | [63] 1 | [64] 0.931 | [65] 0.99 | [66] 0.866 | [67] 0.99 | [68] 0.969 | [69] 0.956 | [70] 0.985 | [71] 0.981
active: [26] 0.842 | [42] 0.859

O=C(c1ccccc1)C1CCN(c2ccc(C(F)(F)F)cc2[N+](=O)[O-])CC1
inactive: locus YAL013W, strain DEP1, active compounds read low 0.995 | locus YBR229C, strain ROT2, active compounds read low 1.01 | [8] 0.995 | locus YDL134C, strain PPH21, active compounds read low 1.01 | locus YDR150W, strain NUM1, active compounds read low 1 | locus YEL061C, strain CIN8, active compounds read low 1 | locus YGR078C, strain PAC10, active compounds read low 0.982 | [26] 1.02 | locus YHR087W, strain rtc3, active compounds read low 0.98 | locus YJR043C, strain POL32, active compounds read low 1 | locus YJR075W, strain HOC1, active compounds read low 0.946 | locus YLR039C, strain RIC1, active compounds read low 1.02 | locus YLR058C, strain SHM2 (second series), active compounds read low 0.997 | locus YLR085C, strain ARP6, active compounds read low 0.953 | locus YLR262C, strain YPT6, active compounds read low 1.01 | locus YML094W, strain GIM5, active compounds read low 1.01 | locus YMR219W, strain ESC1, active compounds read low 0.996 | locus YMR263W, strain SAP30, active compounds read low 0.998 | locus YMR307W, strain GAS1, active compounds read low 0.991 | locus YNL153C, strain GIM3, active compounds read low 0.991 | locus YNL298W, strain CLA4 (second series), active compounds read low 1.02 | locus YNL322C, strain KRE1, active compounds read low 1.01 | locus YNR030W, strain Alg12, active compounds read low 1.04 | locus YPL055C, strain LGE1, active compounds read low 0.999 | locus YPL241C, strain CIN2, active compounds read low 0.931 | locus YPR135W, strain CTF4, active compounds read low 0.978

CC(C)(C)C1=NN(c2nc3ccc(Cl)cc3s2)C(=O)C1
active: [1] 0.484 | [2] 0.0905 | [3] 0.0897 | [4] 0.102 | [5] 0.111 | [6] 0.0926 | [7] 0.105 | [8] 0.496 | [9] 0.516 | [10] 0.436 | [11] 0.104 | [12] 0.116 | [13] 0.225 | [15] 0.11 | [16] 0.0976 | [17] 0.11 | [18] 0.11 | [19] 0.0958 | [20] 0.0998 | [21] 0.109 | [22] 0.101 | [23] 0.121 | [24] 0.114 | [25] 0.0994 | [26] 0.106 | [27] 0.111 | [28] 0.121 | [29] 0.00427 | [30] 0.104 | [31] 0.104 | [32] 0.103 | [33] 0.101 | [34] 0.118 | [35] 0.0988 | [36] 0.108 | [37] 0.119 | [38] 0.144 | [39] 0.0952 | [40] 0.093 | [41] 0.1 | [42] 0.14 | [43] 0.107 | [44] 0.00206 | [45] 0.1 | [46] 0.15 | [47] 0.0849 | [48] 0.262 | [49] 0.12 | [50] 0.107 | [51] 0.429 | [52] 0.105 | [53] 0.179 | [54] 0.504 | [55] 0.107 | [56] 0.0851 | [57] 0.111 | [58] 0.0975 | [59] 0.114 | [60] 0.104 | [61] 0.299 | [62] 0.0965 | [63] 0.0988 | [64] 0.11 | [65] 0.0986 | [66] 0.121 | [67] 0.124 | [68] 0.199 | [69] 0.463 | [70] 0.106 | [71] 0.48
inactive: [14] 0.898
